Assay outcomes: PubChem, National Center for Advancing Translational Sciences (NCATS)
GLP1R inv ag – acts as inverse agonist at human GLP-1 receptor; P43220; 410,000 compounds, 1.6% hits; HEK293 GLP-1R CRE-luciferase, luminescence, 24 h; GLP-1R form is constitutively active; Potency, µM (doses to about 38.3 µM), usual class: inhibitors; also: nearly all actives have a fitted effect of over 55% in size
Target sequence (P43220 whole entry, looked up): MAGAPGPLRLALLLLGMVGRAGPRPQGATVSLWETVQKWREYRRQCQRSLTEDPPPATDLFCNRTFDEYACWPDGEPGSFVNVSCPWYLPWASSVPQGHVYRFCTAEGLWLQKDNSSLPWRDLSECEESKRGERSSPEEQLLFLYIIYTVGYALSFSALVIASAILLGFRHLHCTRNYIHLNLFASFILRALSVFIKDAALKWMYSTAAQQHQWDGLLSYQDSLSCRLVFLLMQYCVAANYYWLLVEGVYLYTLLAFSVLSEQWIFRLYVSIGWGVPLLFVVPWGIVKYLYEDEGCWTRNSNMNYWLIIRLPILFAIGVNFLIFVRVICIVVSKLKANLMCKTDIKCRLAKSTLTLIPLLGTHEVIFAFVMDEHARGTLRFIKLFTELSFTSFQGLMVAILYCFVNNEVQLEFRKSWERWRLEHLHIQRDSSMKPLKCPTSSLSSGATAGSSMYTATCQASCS
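Constitutively active GLP-1R drives a cAMP-responsive luciferase in stably transfected HEK293 cells; test compounds are added after overnight (12 h) attachment and left 24 hr, and signal loss in luminescence marks inhibition.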
ClpP mod – qHTS Assay for Activators of ClpP; Potency, µM (top dose mostly 57.5 µM); 340,000 compounds, 1.9% hits; purified B. subtilis ClpP, FRET peptide cleavage, 20 min; ATP-dependent Clp protease proteolytic subunit (Bacillus subtilis (strain 168)), P80244; AID 651965, 2013; active = well fitted falling curve with a large enough effect; inconclusive = small, poorly fitted or top-dose-only effect; inactive = no such curve, though single readings can be large or run the other way; also: the source files actives as falling curves though it sought activators and does not explain the sign; nearly all actives have a fitted effect of over 65% in size
Target sequence (P80244 whole entry, looked up): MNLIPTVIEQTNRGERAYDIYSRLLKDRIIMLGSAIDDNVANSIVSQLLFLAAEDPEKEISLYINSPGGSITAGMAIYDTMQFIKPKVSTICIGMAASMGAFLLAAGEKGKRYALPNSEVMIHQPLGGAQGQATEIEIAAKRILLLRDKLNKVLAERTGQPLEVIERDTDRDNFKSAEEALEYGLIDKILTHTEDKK
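ClpP 10 microg/mL final, pH 8 Tris/KCl buffer with BSA, glycerol, Tween-20; compound pinned in; FRET-FV substrate; RT 20 min; Ex320/Em430; ΔFRET vs ADEP 5.8 microM, DMSO, no enzyme.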
GLP-1R agonist – GLP-1 receptor (human) agonism | HEK293 GLP-1R CRE-luciferase, luminescence, 4-6 h; cells express a hypersensitive GLP-1R form | Potency, µM (titrated, usually from 45.6 µM), usual class: activators | 380,000 compounds, 0.007% hits | AID 624172
GLP1R cytotox – cytotoxicity in counter-screen for GLP-1R inverse agonists. HEK293 cAMP-luciferase reporter cells, luminescence, 24 h. Potency, µM (doses to about 38.3 µM), usual class: inhibitors. 410,000 compounds, 0.13% hits. AID 624418;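 also: loss of luciferase light is scored as toxicity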
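To flag toxic compounds, the library was rerun on cells for 24 hr at 37 deg C and 5% CO2. Viability-linked luminescence was captured 12 min after adding luciferase detection reagent.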
ClpP inh valid – inhibits B. subtilis ClpP protease, hit validation; AID 743245; purified B. subtilis ClpP, FRET-FV substrate cleavage, 20 min; Potency, µM (doses to about 57.5 µM), usual class: inhibitors; 470 compounds, 40% hits; shares compounds with ClpP mod; also: nearly all actives have a fitted effect of over 70% in size
A number is an active result; – = inactive; ? = inconclusive; · = no result shown; ! = a repeat was not active. This is a sample that favours compounds with a hit; in the whole collection about 3.2% have one here. Unless noted, calls follow the shape of the dose curve; as a rule, active = well fitted curve in the direction sought with a large enough effect; inconclusive = small, poorly fitted or top-dose-only effect, or another doubt; inactive = no such curve, though single readings can be large; an effect the other way counts as inactive or inconclusive.

SMILES | GLP1R inv ag | ClpP mod | GLP-1R agonist | GLP1R cytotox | ClpP inh valid
CCOC(=O)C1CCN(C(=O)Cn2ncc3c4ccccc4n(Cc4ccccc4F)c3c2=O)CC1 | – | – | · | – | ·
COc1ccc(NC(=O)CN2C(=O)C(=O)c3ccccc32)c(OC)c1 | – | – | · | – | ·
O=c1oc2ccccc2cc1-c1nc(-c2cccc(Cl)c2)cs1 | – | 4.47µM | · | – | ?
CCc1ccccc1NC(=O)Nc1ccc2snnc2c1 | ? | – | – | – | ·
CC(=O)Nc1ccc2c(c1)nc1n2CCSC1 | – | – | – | – | –
O=C(Nc1ccc2ccccc2c1)C(c1ccccc1)n1c(=O)c(-c2cc3ccccc3[nH]2)nc2ccccc21 (centres undefined) | ? | – | · | – | –
c1ccc2c(c1)NC1(CCCCC1)n1c-2nc2ccccc21 | – | 2.5µM | – | – | 14µM
Cc1cc(C(F)F)n2ncc(C(=O)NCCc3ccc(Cl)cc3)c2n1 | – | – | – | – | ·
COc1ccc2cc(CN(CCO)C(=O)c3ccc(Br)cc3)c(=O)[nH]c2c1 | – | – | – | – | ·
C#C[C@]1(O)CC[C@@H]2[C@H]3CCC4=CC(=O)CC[C@H]4[C@H]3C(=C)C[C@@]21CC | · | · | – | · | ·
CC(=O)Nc1cccc(NC(=O)Nc2ccc(C)c(Cl)c2)c1 | – | 1.8µM | – | – | –
O=C(Nc1cccc(NC(=O)c2ccc(-c3ccc(Br)cc3)o2)c1)c1ccccc1 | ? | – | – | – | 22µM
COc1cccc2c1cc1c(=O)n(CC(=O)N3CCC(C)CC3)nc(C)n12 | – | 2.5µM! | – | – | 4.9µM
CC(NC(=O)C1CCN(S(=O)(=O)c2ccc(F)cc2)CC1)c1ccccc1 (centres undefined) | – | ? | · | – | –
Cc1ccnc2cc(Cl)c(Cl)cc12 | · | – | · | · | ·
COc1ccc(-c2cc(C(=O)N3CCC3)c3ccccc3n2)cc1OC | – | 3.2µM | – | – | –
NC(=O)c1ccccc1NC(=O)c1ccc(-c2ccc(Br)cc2)o1 | – | – | · | – | 17µM
COc1ccc2oc(=O)c(C(=O)Oc3ccc(NC(C)=O)cc3)cc2c1 | – | – | – | – | –
CCCc1ccc(OC(C)C(=O)Nc2sc3c(c2C(=O)OC)CCCCC3)cc1 (centres undefined) | – | ? | · | – | ·
COc1cccc(CNC(=O)c2ccc(NC(=O)CC3SC(N4CCCC4)=NC3=O)cc2)c1 (centres undefined) | – | 2.8µM | – | – | –
O=C(c1nc2nc(-c3cccs3)cc(C(F)(F)F)n2n1)N1CCN(Cc2ccccc2)CC1 | – | 2.5µM | – | – | 24µM
Nc1ncc(S(=O)(=O)Nc2ccc(F)cc2F)cn1 | – | – | · | – | ·
CCOc1ccccc1-c1nc2c([nH]1)c(=O)n(C)c(=O)n2C | – | 3.5µM | – | – | 22µM
Cc1cc(N2CCN(C)CC2)n2cc(-c3ccc(F)cc3)nc2n1 | – | 7.1µM | – | – | 27µM
Cc1cccc(C)c1NC(=O)CCCSc1nnc(-c2ccc(F)cc2)n1-c1ccccc1 | ? | – | – | – | ·
SMILES | GLP1R inv ag | ClpP mod | GLP-1R agonist | GLP1R cytotox | ClpP inh valid
O=C(NCCSc1c(-c2ccccc2)[nH]c2ccccc12)c1cc2ccccc2oc1=O | ? | – | – | – | –
CC(C)(C)c1ccc(OCCSc2nc(-c3cccs3)nc3cc(=O)[nH]n23)cc1 | – | – | · | – | ·
O=C(O)c1[nH]c2ccc(Cl)cc2c1CC(=O)N1CCN(C(=O)c2ccco2)CC1 | – | – | – | – | ·
COc1ccc(-c2nnc(SCC(=O)Oc3cc(C)ccc3C)o2)cc1 | – | – | · | – | ·
COc1ccc(-c2nc3ccc(C)cn3c2NCc2ccc3c(c2)OCO3)cc1 | – | ? | – | – | ·
COc1cccc(N2CCN(c3ncnc4c3c(-c3ccccc3)cn4-c3cccc(C(F)(F)F)c3)CC2)c1 | – | 3.98µM | · | – | 21.7µM
Cc1cc(-c2ccccc2)c2nncn2n1 | – | 7.9µM | – | – | 22µM
CCCn1cnc2c(Sc3c([N+](=O)[O-])ncn3C)nc(N)nc21 | – | ? | – | – | ·
CC(C)(C)C(=O)Nc1ccc(-c2nc3ccccc3s2)cc1 | – | 10µM | · | – | –
Cc1c(C)c2ccc(OCC(=O)Nc3ccc(N4CCC(C)CC4)cc3)cc2oc1=O | – | – | – | – | –
COc1ccc(OC)c(NC(=O)Nc2c(C)n(C)n(-c3ccccc3)c2=O)c1 | – | – | · | – | ·
CCN(Cc1ccccc1)C(=O)Cn1c(=O)n(Cc2ccccc2)c(=O)c2c1c1cc(OC)ccc1n2C | – | 0.71µM | · | – | 27µM
Cc1ccc(C)c(Nc2nc3c(S(=O)(=O)c4ccccc4)nnn3c3ccccc23)c1 | – | – | – | – | 22µM
O=Cc1ccc(O)cc1O | – | – | – | – | ·
CCc1ccc(-n2nc3ccc(NC(=O)c4ccc5c(c4)OCO5)cc3n2)cc1 | – | 3.2µM | – | – | –
Cn1c(NCC(O)c2ccccc2)nc2c1c(=O)n(Cc1ccc(Cl)cc1)c(=O)n2C (centres undefined) | ? | – | – | – | ·
O=C1C(=O)C(c2ccc(O)cc2O)Oc2cc(O)cc(O)c21 (centres undefined) | · | – | · | · | ·
CN(Cc1ccco1)C(=O)c1c[nH]c2ccc(S(=O)(=O)Nc3ccc4c(c3)OCCO4)cc2c1=O | – | 3.5µM | – | – | –
C=CCSc1n[nH]c2nc3c(c(=O)n12)C1(CCCC1)Cc1ccccc1-3 | – | ? | – | – | ·
Cc1ccc2c(c1)c(N1CCCC1=O)c(C(=O)Nc1ccc(F)cc1F)n2C | – | – | – | – | ·
Cn1c(=O)[nH]c(=O)c2c1nc(Br)n2C/C=N/NC(=O)c1ccccc1 | – | · | – | – | ·
COCCCNC(=O)c1oc2c(c1C)-c1nn(Cc3cccc(Cl)c3)cc1CC2 | ? | – | · | – | ·
COc1ccc(-c2nc3ccccc3s2)cc1NC(=O)c1ccc(F)cc1 | – | – | · | – | 22µM
COc1ccc(Nc2ccnc3ccccc23)cc1 | ? | – | – | – | ·
Cc1cc(=O)oc2cc(OC(C)C(=O)NC3CCCC3)ccc12 (centres undefined) | – | · | – | – | ·
SMILES | GLP1R inv ag | ClpP mod | GLP-1R agonist | GLP1R cytotox | ClpP inh valid
CCCCCn1cc2c(c1-c1ccc(Cl)cc1)c(=O)n(C)c(=O)n2C | – | 10µM | · | – | ?
Cc1ccc2nc(-c3ccco3)c(Nc3ccccc3)n2c1 | – | 3.2µM! | – | – | ?
COc1cc(C(=O)N(CCCN(C)C)c2nc3c(OC)cccc3s2)cc(OC)c1OC | ? | – | · | – | ·
c1ccc(C2Nc3ccccc3-c3nc4ccccc4n32)nc1 (centres undefined) | – | 7.1µM | – | – | 19µM
CC(C)CCNC(=O)c1cc2cc(S(=O)(=O)N3CCCCC3)ccc2n1C | – | – | · | – | ·
CCc1ccc(OCC(=O)NC(NC(=S)Nc2ccccc2OC)C(Cl)(Cl)Cl)cc1 (centres undefined) | ? | – | – | – | ·
Cc1ccc(CC(=O)N2CCN(c3cccc(C(F)(F)F)c3)CC2)cc1 | 8.9µM | 10µM | – | – | –
